{"source": "PubChem BioAssay (NCATS)", "note": "Several values for one entry are separate records, joined by “and”; a condition that tells them apart may be missing. Equal values may be shown once. Results filed as inconclusive are left out. Values without a mark were called inactive. Activity calls are given as the source filed them. Calls come from the whole dose curve; as a rule, active = well fitted inhibition curve with a large enough effect; inconclusive = small, poorly fitted or top-dose-only effect; inactive = flat fitted curve, though single readings scatter. % is set by controls: 0 for no effect and ±100 for the full control effect; potency is the fitted concentration of half-maximal effect.", "data": [{"system": "CRL-7250", "test": "Cytotoxic Profiling of Annotated Libraries Using Quantitative High-Throughput Screening (AID 1296008); note: nearly all actives have a fitted effect of over 60% in size", "settings": "Five cell lines viability, CellTiter-Glo ATP luminescence, 48-72 h; stronger effect = lower value", "procedure,_shortened": "(§1)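 Cytotoxicity was measured as CellTiter-Glo ATP luminescence, read after 10 min at room temperature. Compound treatment of the cells lasted 48 or 72 hr at 37 degrees Celsius in a qHTS format.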", "units": {"max response": "%"}, "values": [{"smiles": "Oc1ccc(/C=C/c2cc(O)cc(O)c2)cc1", "max response": -2.32}, {"smiles": "CC(=O)Oc1cccc2c1C(=O)c1c(OC(C)=O)cc(C(=O)O)cc1C2=O", "max response": -18.7}, {"smiles": "O=C(O)Cc1cc(I)c(Oc2ccc(O)c(I)c2)c(I)c1", "outcome": "inactive"}, {"smiles": "O=C1c2ccccc2C(=O)c2c1ccc(O)c2O", "max response": -3.43}, {"smiles": "CN(C)CCCSc1ccccc1NC(=O)/C=C/c1ccccc1", "max response": -4.07}, {"smiles": "CCN(CC)CCOCCOC(=O)C(CC)(CC)c1ccccc1", "outcome": "inactive"}, {"smiles": "C=C1CC[C@H](O)CC1=C/C=C1\\CCC[C@]2(C)[C@@H]([C@H](C)/C=C/[C@H](C)C(C)C)CC[C@@H]12", "max response": -11.3}, {"smiles": "CC(C)(C)c1ccc(CN2CCN(C(c3ccccc3)c3ccc(Cl)cc3)CC2)cc1", "note": "(configuration not stated)", "max response": 1.08}, {"smiles": "Nc1ccc(N=Nc2ccccc2)c(N)n1", "outcome": "inactive"}, {"smiles": "C[C@]12CC[C@@H]3c4ccc(OC(=O)c5ccccc5)cc4CC[C@H]3[C@@H]1CC[C@@H]2O", "outcome": "inactive"}, {"smiles": "COc1ccc2nc(NC(=O)Nc3ccccc3)sc2c1", "max response": 1.89}, {"smiles": "O=C(OCc1ccccc1)c1ccc(O)cc1", "max response": -9.5}, {"smiles": "C/C(=C\\C(=O)OCCCCCCCCC(=O)O)C[C@@H]1OC[C@H](C[C@@H]2O[C@H]2[C@@H](C)[C@H](C)O)[C@@H](O)[C@H]1O", "max response": 4.39}]}, {"system": "HEK293", "test": "Cytotoxic Profiling of Annotated Libraries Using Quantitative High-Throughput Screening (AID 1296008)", "settings": "Five cell lines viability, CellTiter-Glo ATP luminescence, 48-72 h; max response: stronger effect = lower value", "procedure,_shortened": "as §1", "units": {"max response": "%"}, "values": [{"smiles": "Oc1ccc(/C=C/c2cc(O)cc(O)c2)cc1", "max response": -3.47}, {"smiles": "CC(=O)Nc1ccc(NC(=S)NC(=O)c2ccc(C(C)(C)C)cc2)cc1", "Potency": "651 nM (active)"}, {"smiles": "Nc1ccc(N=Nc2ccccc2)c(N)n1", "max response": 4.3}, {"smiles": "C[C@]12CC[C@@H]3c4ccc(OC(=O)c5ccccc5)cc4CC[C@H]3[C@@H]1CC[C@@H]2O", "max response": -10}, {"smiles": "O=C(OCc1ccccc1)c1ccc(O)cc1", "outcome": "inactive"}, {"smiles": "C/C(=C\\C(=O)OCCCCCCCCC(=O)O)C[C@@H]1OC[C@H](C[C@@H]2O[C@H]2[C@@H](C)[C@H](C)O)[C@@H](O)[C@H]1O", "max response": -15.8}]}, {"system": "HaCat", "test": "Cytotoxic Profiling of Annotated Libraries Using Quantitative High-Throughput Screening (AID 1296008)", "settings": "Five cell lines viability, CellTiter-Glo ATP luminescence, 48-72 h; stronger effect = lower value", "procedure,_shortened": "as §1", "units": {"max response": "%"}, "values": [{"smiles": "CC(=O)Oc1cccc2c1C(=O)c1c(OC(C)=O)cc(C(=O)O)cc1C2=O", "outcome": "inactive"}, {"smiles": "O=C(O)Cc1cc(I)c(Oc2ccc(O)c(I)c2)c(I)c1", "outcome": "inactive"}, {"smiles": "O=C1c2ccccc2C(=O)c2c1ccc(O)c2O", "max response": 4.09}, {"smiles": "CC(=O)Nc1ccc(NC(=S)NC(=O)c2ccc(C(C)(C)C)cc2)cc1", "max response": -11.2}, {"smiles": "CN(C)CCCSc1ccccc1NC(=O)/C=C/c1ccccc1", "outcome": "inactive"}, {"smiles": "CCN(CC)CCOCCOC(=O)C(CC)(CC)c1ccccc1", "outcome": "inactive"}, {"smiles": "C=C1CC[C@H](O)CC1=C/C=C1\\CCC[C@]2(C)[C@@H]([C@H](C)/C=C/[C@H](C)C(C)C)CC[C@@H]12", "outcome": "inactive"}, {"smiles": "CC(C)(C)c1ccc(CN2CCN(C(c3ccccc3)c3ccc(Cl)cc3)CC2)cc1", "note": "(configuration not stated)", "outcome": "inactive"}, {"smiles": "Nc1ccc(N=Nc2ccccc2)c(N)n1", "max response": 0.77}, {"smiles": "C[C@]12CC[C@@H]3c4ccc(OC(=O)c5ccccc5)cc4CC[C@H]3[C@@H]1CC[C@@H]2O", "max response": -1.32}, {"smiles": "COc1ccc2nc(NC(=O)Nc3ccccc3)sc2c1", "outcome": "inactive"}, {"smiles": "C/C(=C\\C(=O)OCCCCCCCCC(=O)O)C[C@@H]1OC[C@H](C[C@@H]2O[C@H]2[C@@H](C)[C@H](C)O)[C@@H](O)[C@H]1O", "max response": -2.01}, {"smiles": "CC1CC(OC(=O)C(O)c2ccccc2)CC(C)(C)C1", "note": "(configuration not stated)", "outcome": "inactive"}]}, {"system": "KB-3-1", "test": "Cytotoxic Profiling of Annotated Libraries Using Quantitative High-Throughput Screening (AID 1296008)", "settings": "Five cell lines viability, CellTiter-Glo ATP luminescence, 48-72 h; max response: stronger effect = lower value", "procedure,_shortened": "as §1", "values": [{"smiles": "Oc1ccc(/C=C/c2cc(O)cc(O)c2)cc1", "max response": "36.2%"}, {"smiles": "O=C(O)c1cc(O)c2c(c1)[C@H]([C@H]1c3cc(C(=O)O)cc(O)c3C(=O)c3c(O[C@@H]4O[C@H](CO)[C@@H](O)[C@H](O)[C@H]4O)cccc31)c1cccc(O[C@@H]3O[C@H](CO)[C@@H](O)[C@H](O)[C@H]3O)c1C2=O", "max response": "-13.8%"}, {"smiles": "CC(=O)Oc1cccc2c1C(=O)c1c(OC(C)=O)cc(C(=O)O)cc1C2=O", "max response": "-2.72%"}, {"smiles": "C=CC(C)(O)CC/C=C(\\C)CCC=C(C)C", "note": "(configuration not stated)", "max response": "0.0537%"}, {"smiles": "Cc1cccc(C)c1Nc1ncccc1C(=O)O", "max response": "-0.608%"}, {"smiles": "COC1[C@@H](O[C@@H]2O[C@H](C)[C@@H](O[C@H]3C[C@@](C)(O)[C@H](OC(=O)CC(C)C)[C@H](C)O3)[C@H](N(C)C)[C@H]2O)[C@@H](CC=O)C[C@@H](C)[C@@H](O)/C=C/C=C/C[C@@H](C)OC(=O)C[C@H]1OC(C)=O", "note": "(some centres not stated)", "max response": "-19.6%"}, {"smiles": "O=C1c2ccccc2C(=O)c2c1ccc(O)c2O", "max response": "-6.82%"}, {"smiles": "CC(=O)Nc1ccc(NC(=S)NC(=O)c2ccc(C(C)(C)C)cc2)cc1", "Potency": "4110 nM (active)"}, {"smiles": "OC[C@@H](O)C(O)[C@H](O)CO", "max response": "2.54%"}, {"smiles": "COc1ccc(C(=O)CCC(=O)O)c2ccccc12", "max response": "-0.566%"}, {"smiles": "CC(C)c1nc(N(C)S(C)(=O)=O)nc(-c2ccc(F)cc2)c1/C=C/C(O)CC(O)CC(=O)O", "note": "(configuration not stated)", "max response": "0.926%"}, {"smiles": "CN(C)CCCSc1ccccc1NC(=O)/C=C/c1ccccc1", "max response": "-0.0858%"}, {"smiles": "CCN(CC)CCOCCOC(=O)C(CC)(CC)c1ccccc1", "max response": "-1.64% and -0.0412%"}, {"smiles": "C=C1CC[C@H](O)CC1=C/C=C1\\CCC[C@]2(C)[C@@H]([C@H](C)/C=C/[C@H](C)C(C)C)CC[C@@H]12", "max response": "7.88% and 8.32%"}, {"smiles": "CC(C)(C)c1ccc(CN2CCN(C(c3ccccc3)c3ccc(Cl)cc3)CC2)cc1", "note": "(configuration not stated)", "max response": "1.38% and -2.29%"}, {"smiles": "O=P(O)(O)OP(=O)(O)OP(=O)(O)O", "max response": "-3.72%"}, {"smiles": "CC[C@H](CC[C@@H](C)[C@H]1CC[C@H]2[C@@H]3CC=C4C[C@@H](O)CC[C@]4(C)[C@H]3CC[C@]12C)C(C)C", "max response": "-4.33%"}, {"smiles": "Nc1ccc(N=Nc2ccccc2)c(N)n1", "max response": "1.52%"}, {"smiles": "CC(C)=CCC/C(C)=C/CC/C(C)=C/CC/C(C)=C/CC1=C(C)C(=O)c2ccccc2C1=O", "max response": "5.32% and -12.9%"}, {"smiles": "C[C@]12CC[C@@H]3c4ccc(OC(=O)c5ccccc5)cc4CC[C@H]3[C@@H]1CC[C@@H]2O", "max response": "-12.6%"}, {"smiles": "CCN(CC)CCOc1ccccc1OC", "max response": "3.77%"}, {"smiles": "CC(=O)OCC(=O)[C@@]1(O)CC[C@H]2[C@@H]3CCC4=CC(=O)CC[C@]4(C)C3=CC[C@@]21C", "max response": "-7.13%"}, {"smiles": "COc1ccc2nc(NC(=O)Nc3ccccc3)sc2c1", "max response": "36.1%"}, {"smiles": "O=C(OCc1ccccc1)c1ccc(O)cc1", "max response": "2.26%"}, {"smiles": "C/C(=C\\C(=O)OCCCCCCCCC(=O)O)C[C@@H]1OC[C@H](C[C@@H]2O[C@H]2[C@@H](C)[C@H](C)O)[C@@H](O)[C@H]1O", "max response": "-2.38%"}, {"smiles": "COC1=C(OC)C(=O)C(C/C=C(\\C)CC/C=C(\\C)CC/C=C(\\C)CC/C=C(\\C)CC/C=C(\\C)CC/C=C(\\C)CC/C=C(\\C)CC/C=C(\\C)CC/C=C(\\C)CCC=C(C)C)=C(C)C1=O", "max response": "-15.4%"}, {"smiles": "NC(=O)[C@@H]1C[C@]2(NC(=O)NC2=O)c2cc(F)ccc2O1", "max response": "-7.8%"}, {"smiles": "N#Cc1ccc2c(c1)N(CCCN1CCC(O)CC1)c1ccccc1S2", "max response": "1.4%"}, {"smiles": "CCN1C(=O)NC(c2ccccc2)C1=O", "note": "(configuration not stated)", "max response": "16.5%"}, {"smiles": "CC(C)CCC[C@@H](C)[C@H]1CC[C@H]2[C@@H]3CC=C4C[C@@H](O)CC[C@]4(C)[C@H]3CC[C@]12C", "max response": "-10.6%"}, {"smiles": "CC1CC(OC(=O)C(O)c2ccccc2)CC(C)(C)C1", "note": "(configuration not stated)", "max response": "19.9% and -6.72%"}, {"smiles": "CCCC1C(=O)N2C(N(C)C)=Nc3ccc(C)cc3N2C1=O", "note": "(configuration not stated)", "max response": "-2.47%"}, {"smiles": "CC(=O)NCCCS(=O)(=O)O", "max response": "14.2%"}, {"smiles": "CCC(=O)c1ccc2c(c1)N(CCCN1CCN(CCO)CC1)c1ccccc1S2", "max response": "-13.4%"}, {"smiles": "NC(=S)NS(=O)(=O)c1ccc(N)cc1", "max response": "5.24%"}]}]}
